{"source": "PubChem BioAssay (NCI)", "note": "The panel holds about 83,000 compounds, 20% with a hit somewhere; the sample as a whole holds those more often.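 Interpretation: 100, growth as untreated; towards 0, rising growth inhibition; 0, no net growth; 0 to -100, cell death. Compounds scoring below 10 were considered active.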 Active and inactive are the calls of the source."}
{"test_system": "COLO 205 colon", "assay": "NCI-60 one-dose screen, 48 h (100 = growth as untreated, 0 = no growth, -100 = all killed)", "details": "10 µM unless noted"}
{"molecule": "Clc1nc(N2CCC[N+]3(CC2)CC[N+]2(CCCNCC2)CC3)nc(N2CCC[N+]3(CC2)CC[N+]2(CCCNCC2)CC3)n1", "note": "(stereo not given)", "growth": "106% (inactive)"}
{"molecule": "O=C(Nc1ccccc1CNc1nc(Nc2ccc(OCCN3CCCC3)cc2)ncc1Cl)NC1CCCCC1", "growth": "89.3% (inactive)"}
{"molecule": "Cc1nc2c(c(-c3ccccc3)n1)Cc1c(ccc3ccccc13)O2", "growth": "100% (inactive)"}
{"molecule": "COC(CCP(=O)(c1ccccc1)c1ccccc1)(C(=O)c1ccccc1)c1ccccc1", "note": "(stereo not given)", "growth": "62.4% (inactive)"}
{"molecule": "Nc1ncc(-c2ccc3ncnc(N4CCc5cc(F)c(Cl)cc54)c3c2)cc1C=O", "growth": "19.6% (inactive)"}
{"molecule": "CC(C)(C)n1cc(-c2ccnc(NCCNS(=O)(=O)c3ccc(C(F)(F)F)cc3)c2)c(-c2ccccc2)n1", "growth": "87.3% (inactive)"}
{"molecule": "Clc1ccc(C2=Nn3c(nnc3-c3cc(Cl)cc(Cl)c3Cl)SC2)cc1", "growth": "40.5% (inactive)"}
{"molecule": "O=C(NC1CCCCCC1)c1ccc2c(=O)n3c(nc2c1)CCCCC3", "growth": "102% (inactive)"}
{"molecule": "C=C1C(=O)O[C@H]2[C@H]1CC/C(CNC(=O)/C=C/c1cc(OC)c(OC)c(OC)c1)=C\\CC[C@@]1(C)O[C@@H]21", "growth": "-86.5% (active)"}
{"molecule": "Cc1c(CC(=O)Nc2ccccc2)nnn1-c1ccccc1", "growth": "112% (inactive)"}
{"molecule": "CCn1c2ccccc2c2cc(C(O)c3cccc4ncccc34)ccc21", "note": "(stereo not given)", "growth": "-33.9% (active)"}
{"molecule": "CSc1nc(CC(C)C)c(C#N)c(=O)n1C", "growth": "43.3% (inactive)"}
{"molecule": "Oc1c(Cl)cc(Cl)c2ccc(CN3CCNCC3)nc12", "growth": "102% (inactive)"}
{"molecule": "CO[C@H]1CC(c2ccc[nH]2)=N[C@]12O[C@@H](C)C[C@@H]1CCCCCCCc3ccc([nH]3)[C@H]12", "growth": "7.52% (active)"}
{"molecule": "Nc1c(C(=O)c2ccc(Cl)cc2)sc(Nc2ccccc2)c1-c1nc2ccccc2s1", "growth": "51.4% (inactive)"}
{"molecule": "Cn1nc(-c2ccc(Cl)cc2)nc2c(=O)n(C)c(=O)nc1-2", "growth": "-90.6% (active)"}
{"molecule": "Cc1ccc(C2=Nc3c(N)nc(N)nc3NC(c3cccc(Nc4ccnc5cc(C(F)(F)F)ccc45)c3)C2)cc1", "note": "(stereo not given)", "growth": "7.09% (active)"}
{"molecule": "COC(=O)[C@H](C)NC(=O)c1ccc(NC(=O)c2[nH]c(C)c(Cl)c2Cl)c(OCCN)c1", "growth": "104% (inactive)"}
{"molecule": "CC(C)=CC(=O)C1C(=O)c2ccccc2C1=O", "growth": "115% (inactive)"}
{"molecule": "C=CCn1c(SCC(=O)Nc2ccc(C(=O)/C=C/c3ccc(Cl)cc3)cc2)nnc1-c1ccc(Cl)c(Cl)c1", "growth": "100% (inactive)"}
{"molecule": "CC(C)n1cc(C2=C(c3cccc4ccccc34)C(=O)NC2=O)c2cc(Br)ccc21", "growth": "62.2% (inactive)"}
{"molecule": "CC1(C)C2=C(C(=O)N1Cc1ccccc1)C(c1ccco1)N(C(=O)C1CCC1)CCN2", "note": "(stereo not given)", "growth": "112% (inactive)"}
{"molecule": "COc1cc(OC)cc(C(=O)Nc2cnc(Nc3ccc(N4CCOCC4)nc3)nc2Oc2ccc(C(F)(F)F)cc2)c1", "growth": "83% (inactive)"}
{"molecule": "C=C(c1ccc(C(=O)O)c(F)c1)c1cc2c(cc1C)C(C)(C)C=CC2(C)C", "growth": "107% (inactive)"}
{"molecule": "O=C1c2c(c3c4cc(F)ccc4oc3c3[nH]c4ccccc4c23)C(=O)N1O", "growth": "57.7% (inactive)"}
{"molecule": "CCCN1C(=O)N(CCC)C2C1NC(=S)N2/N=C/C=C/c1ccccc1OC", "note": "(stereo not given)", "growth": "17.6% (inactive)"}
{"molecule": "O=C(Nc1ccccc1)Nc1ccccc1CNc1nc(Nc2ccc(OCCN3CCCC3)cc2)ncc1Cl", "growth": "33% (inactive)"}
{"molecule": "O=C1NC(=O)C(=Cc2cc(-c3ccc(Cl)cc3)n(-c3ccccc3)n2)C(=O)N1", "growth": "108% (inactive)"}
{"molecule": "COc1ccc(-c2nc3cc(C(=O)NC4CCCCC4)ccc3n2C2CCCCC2)cc1", "growth": "73.6% (inactive)"}
{"molecule": "O=c1ccc2c(ccc3ncccc32)o1", "growth": "107% (inactive)"}
{"molecule": "CC/C(=C(/c1ccc(Cl)cc1)c1ccc(OCCN(CC)CC)cc1)c1ccc(OC)cc1", "growth": "22.2% (inactive)"}
{"molecule": "COc1ccc(N2C(=O)/C(=C/C(Cl)=C/c3ccc([N+](=O)[O-])cc3)SC2=S)cc1", "growth": "-36% (active)"}
{"molecule": "CCOC(=O)CC1CSC(N/N=C(/C)c2cccc(C(F)(F)F)c2)=N1", "note": "(stereo not given)", "growth": "107% (inactive)"}
{"molecule": "CSc1nc(N)c2c(n1)NC(c1ccccc1)C1CCc3ccccc3C1=N2", "note": "(stereo not given)", "growth": "78.6% (inactive)"}
{"molecule": "COc1cc2cc(Oc3ccc(NC(=O)Nc4ccc(F)c(C(F)(F)F)c4)cc3)c(C)nc2cc1OCCN1CCCCC1", "growth": "-64% (active)"}
{"molecule": "O=C(Nc1ncc(Cc2ccccc2)s1)c1cc(-c2ccccc2)nc2ccccc12", "growth": "100% (inactive)"}
{"molecule": "CN1CCN(Cc2ccc(NC(=O)c3cncc(C#Cc4cnc(N)c5ncccc45)c3)cc2Cl)CC1", "growth": "70.3% (inactive)"}
{"molecule": "COc1c(O[C@@H]2OC(CO)[C@H](O)[C@H](O)C2O)cc2oc3cc(O)c(CC=C(C)C)c(O)c3c(=O)c2c1CC=C(C)C", "note": "(stereo not given in full)", "growth": "96.3% (inactive)"}
{"molecule": "COc1cccc(-c2cc(-c3ccc(Nc4nc(Nc5ccc(Cl)cc5)nc(Nc5ccc(Cl)cc5)n4)cc3)nc(N)c2C#N)c1", "growth": "-30.4% (active)"}
{"molecule": "O=C(NCCN1CCOCC1)c1cncnc1Nc1ccc2c(ccn2Cc2ccccn2)c1", "growth": "95.6% (inactive)"}
